In PubChem BioAssay (NCI) one finds growth data, which are given here for 40 compounds.

Compounds without any hit were thinned out: in the full panel of roughly 83,000, 20% have a hit.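 Testing used 96-well plates and a 48-hour single-concentration exposure. Example: -40 means 40% of the starting cells died.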 Active and inactive are the calls of the source.

The assay deals with OVCAR-4 ovarian. Briefly: NCI-60 one-dose screen, 48 h (100 = growth as untreated, 0 = no growth, -100 = all killed). As to conditions: 10 µM. The procedure:
Growth inhibition of the OVCAR-4 human tumor cell line is measured as a screen for anti-cancer activity. Cells are grown in 96 well plates and exposed to the test compound for 48 hours. Compounds are tested at a single concentration, which is 10^-5 M for most compounds. The reported endpoint is percent growth (GI% or GIPRCNT), where numbers from 0 - 100% represent growth inhibition, and numbers from -100% - 0 represent cell death. For example, a value of 40 represents 60% growth inhibition. A value of 0 means no net growth occurred over the course of the experiment. A value of -40 indicates 40% of cells at the beginning of the experiment died by the end of the experiment. A value of -100 means all cells are dead at the end of the experiment.
NCI-60 Human Tumor Cell Lines Screen was performed using the standard one-dose NCI protocol, which is described in more detail at https://dtp.cancer.gov/discovery_development/nci-60/default.htm.
Compounds with GIPRCNT values below 10 were considered active. Activity score was based on GIPRCNT using the following formula: […]
Score is 0 for GIPRCNT values of 100 or above, 50 for GIPRCNT values of 0, and 100 for GIPRCNT values of -100.
As for `CN(C)CCOc1ccc(-c2nc3sccn3c2-c2ccnc(S(C)(=O)=O)n2)cc1`, the growth is 95.9% (inactive).

Turning to `O=C(O)c1cc([N+](=O)[O-])ccc1Oc1ccccc1`, the growth was 104% (inactive).

With `Cc1ccc(NC(=S)NNC(=S)Nc2ccc(C)cc2)cc1`, the growth is 106% (inactive).

As for `C[C@@H](O)[C@H]1C(=O)N2C(C(=O)O)=C(SCCN=CN)C[C@H]12`, the growth was -2.15% (active).

Consider `O=[N+]([O-])c1ccc(/C(=C/c2ccccc2)[n+]2ccccc2)cc1`, for which the growth is 100% (inactive).

For the compound `CC(C)(C)c1nn(-c2ccccc2)c2c1CC1(CN2Cc2ccc(Cl)cc2)C(=O)c2ccccc2C1=O`, the growth is 72.9% (inactive).

As to `C1CN(CC2CCC(CN3CCOCC3)O2)CCO1` (stereo not given), the growth was 107% (inactive).

With `S=c1cnc2ccccc2[nH]1`, the growth was 105% (inactive).

Turning to `COc1cc2cc(Oc3ccc(NC(=O)Nc4cccc(C(F)(F)F)c4)cc3)c(C)nc2cc1OC`, the growth was 31.7% (inactive).

With `COc1ccc(-c2nn(-c3cccc(Cl)c3)cc2-c2c(C#N)c(N)n(N)c(=O)c2C#N)cc1`, the growth was 89.3% (inactive).

Take `CN1CCc2c(sc3nc4n(-c5ccc(Cl)cc5)c(=O)[nH]n4c(=O)c23)C1`: the growth was 109% (inactive).

As for `O=c1oc2c(cc1-c1ccc(F)cc1)C(O)Oc1ccccc1-2` (stereo not given), the growth is 90.6% (inactive).

With `O=C(CCCCCCC(=O)Nc1ccccc1)NO`, the growth is 38.3% (inactive).

In the case of `NC1=CC(=O)C(=O)c2cccnc21`, the growth was 91.8% (inactive).

`COc1ccc(/C=C2\CCCC3=C2N=C2SC(C)=CN2C3c2ccc(OC)cc2)cc1` (stereo not given): the growth is 97% (inactive).

Consider `COc1cc(/C=C2\CCCC3=C2NC(N)=NC3c2cc(OC)c(OC)c(OC)c2)cc(OC)c1OC` (stereo not given), for which the growth is 27% (inactive).

With `COc1ccc(-c2nc(-c3nc4ccc(C)cc4[nH]3)cc3c2[nH]c2ccccc23)cc1`, the growth is 45.1% (inactive).

In the case of `COc1ccc(/C=C/c2nnc(/C=C/c3ccc(OC)c(OC)c3)o2)cc1OC`, the growth was 57.6% (inactive).

Consider `CCn1c2ccc(O)cc2c2c(C)c3c[n+](C)ccc3c(C)c21`, for which the growth is 52% (inactive).

As for `CC(C)(C)OC(=O)CN1CCc2c(sc3ncnc(N/N=C/c4cccc5ccccc45)c23)C1`, the growth was 54.5% (inactive).

As for `C/C=C/C1=CN2C(=O)c3cc(OC4OC(C)C(NC)C(C)(O)C4O)c(C)c(O)c3N=C[C@@H]2C1` (stereo not given in full), the growth is 6.69% (active).

As for `CNC(=O)c1cn2c3c(c(N4CCN(C)CC4)c(F)cc3c1=O)OC[C@@H]2C`, the growth is 94.1% (inactive).

As for `C#CCOc1c(OC)cc(C(=O)/C(C)=C/c2cccc(N=[N+]=[N-])c2)cc1OC`, the growth was 55.9% (inactive).

In the case of `CCCc1nc(C(C)(C)O)c(C(=O)O)n1Cc1ccc(-c2ccccc2-c2nn[nH]n2)cc1`, the growth is 100% (inactive).

In the case of `O=C(Nc1ccc(OCc2nnc(-c3ccc(Cl)cc3)o2)c(F)c1)Nc1ccc(Cl)c(C(F)(F)F)c1`, the growth is 17.2% (inactive).

In the case of `CCC(c1ccc(OC)cc1)C(CC)c1ccc(O)c(CN2CCN(C)CC2)c1` (stereo not given), the growth is 60.2% (inactive).

As to `COc1ccc(Nc2cnc3cc(NS(=O)(=O)c4ccc(C)cc4)ccc3n2)cc1`, the growth is 86.5% (inactive).

With `CSc1ccc(-c2cc(-c3ccc(NC(=O)CCCN4CCCC4)cc3)nc(-c3ccc(NC(=O)CCCN4CCCC4)cc3)c2)cc1`, the growth is 67.3% (inactive).

Regarding `COc1ccccc1N1CCCSC1=Nc1ccccc1`, the growth is 151% (inactive).

On to `CCOC(=O)c1cc(C(=O)c2cc(OC)cc(OC)c2)n2nc(C)ccc12`, for which the growth is 56.6% (inactive).

For the compound `c1ccc2c(c1)Cc1ccccc1N2CCN1CCCCC1`, the growth was 95.2% (inactive).

Take `COc1cc(/C=C/c2cc(/C=C/c3ccc(O)c(OC)c3)[nH]c(=O)n2)ccc1O`: the growth is 54% (inactive).

On to `CC(=O)N[C@H](C(=O)N[C@@H](CCCNC(=N)N)C(=O)N[C@@H](CCCCN)C(=O)N[C@@H](CCCNC(=N)N)C(=O)N[C@]1(C)CCCCCC/C=C\CCC[C@@](C)(C(=O)N[C@@H](CCCNC(=N)N)C(=O)N[C@@H](CCC(=O)O)C(=O)N[C@@H](CC(C)C)C(=O)N[C@H](C(=O)N[C@@H](CCC(=O)O)C(N)=O)C(C)C)NC(=O)[C@H](CCC(N)=O)NC(=O)[C@H](CC(C)C)NC(=O)[C@H](CC(C)C)NC(=O)[C@H](CCCNC(=N)N)NC(=O)[C@H](CCCNC(=N)N)NC(=O)[C@H](CC(C)C)NC1=O)C(C)C`, for which the growth was 39.6% (inactive).

For `CC(C)(C)OC(=O)CC(S(=O)(=O)c1ccccc1)S(=O)(=O)c1ccccc1`, the growth is 107% (inactive).

`CC(=O)Nc1ccc2c(c1)C(=O)c1cccc(C(=O)O)c1-2`: the growth is 108% (inactive).

As to `CC(=O)[C@H]1CC[C@]2(C)[C@@H]1CC[C@@H]1[C@@]3(C)CC(CCC#N)(CCC#N)C(=O)C(C)(C)[C@@H]3CC[C@]12C`, the growth is 87.2% (inactive).

For the compound `CCC(CC)n1c(C)cc(=O)n1C(CC)CC`, the growth is 107% (inactive).

On to `C=CCNCCN1C(=O)c2ccc3c4c(ccc(c24)C1=O)C(=O)N(CCNCC=C)C3=O`, for which the growth was -97.5% (active).

Regarding `Cc1ccc(N=Nc2ccccc2)cc1`, the growth was 108% (inactive).

Take `C[N+]1(CCCCC[N+]2(C)CCCC2)CCCC1`: the growth was 97.4% (inactive).
